ROS inducer: inducers of reactive oxygen species in cancer cells; U2OS ROS induction, H2DCF-DA fluorescence; ROS induction (% of piperlongumine), % at 10 µM; hit rate 2% among 46,000; AID 624156; in the data active = ROS induction above about 79%, passing the limit was not always enough
Numbers stand for hits. The entries come from a sample that favours hits as a whole.

What do the screens show for `COc1cccc(S(=O)(=O)N(C)C[C@@H]2Oc3ncc(C#Cc4cccc(F)c4)cc3C(=O)N([C@H](C)CO)C[C@@H]2C)c1`?
ROS inducer: inactive

Results for COc1ccc([Si](C)(C)[C@H]2[C@H](CCn3cc(CCO)nn3)O[C@@]3(C(=O)N(Cc4ccc(N5CCC5=O)cc4)c4ccccc43)[C@@H]2C)cc1 ?
ROS inducer: 80

What do the screens show for `O=C(O)CCC(=O)N1N=C(c2c(-c3ccccc3)c3cc(Cl)ccc3[nH]c2=O)CC1c1ccccn1` (stereo unspecified)?
ROS inducer: inactive

How did CCc1ccccc1NC(=O)C(C(C)C)N1C(=O)c2ccccc2C1=O (stereo unspecified) do in these assays?
ROS inducer: inactive

How did COc1cc(/C=C2\SC(=S)NC2=O)ccc1OCc1cccc2ccccc12 do in these assays?
ROS inducer: inactive

How did CS(=O)(=O)/C(C#N)=C/c1cccn1-c1ccc(OC(F)(F)F)cc1 do in these assays?
ROS inducer: inactive

How did C[C@H](CO)N1C[C@H](C)[C@H](CN(C)C(=O)Nc2cccc3ccccc23)Oc2ncc(-c3cccc(C(F)(F)F)c3)cc2C1=O do in these assays?
ROS inducer: 108.7

What do the screens show for `COCCOC(=O)N1C(=O)[C@@]2(c3cc(C#CCCO)ccc31)[C@H](c1ccc(O)cc1)N1[C@H](c3ccccc3)[C@H](c3ccccc3)OC(=O)[C@H]1[C@@H]2C(N)=O`?
ROS inducer: inactive

How did Cc1ccc2cc3c(N)nn(C(=O)c4ccccc4F)c3nc2c1 do in these assays?
ROS inducer: inactive

How did C[C@H](CO)N1C[C@H](C)[C@H](CN(C)Cc2ccc(Oc3ccccc3)cc2)Oc2ccc(NS(=O)(=O)c3ccc(F)cc3)cc2CC1=O do in these assays?
ROS inducer: 114

Results for O=C(CN(C1=NC2CS(=O)(=O)CC2S1)c1ccc(F)cc1)Nc1ccccc1C(F)(F)F (stereo unspecified) ?
ROS inducer: inactive

Results for O=C(N1CCCCC1)[C@]1(CCS(=O)(=O)c2ccccc2)N=C(c2ccc(OCCCO)cc2)O[C@@H]1c1ccccc1 ?
ROS inducer: 88

Results for Cn1nc(C(=O)N2CCN(c3cccc(C(F)(F)F)c3)CC2)c2c1-c1ccccc1OC2 ?
ROS inducer: inactive

What do the screens show for `C[C@H]1CN([C@@H](C)CO)C(=O)c2cc(N(C)C)ccc2O[C@H]1CN(C)Cc1ccc(-c2ccccc2)cc1`?
ROS inducer: inactive

Results for O=C1O[C@H](c2ccccc2)[C@H](c2ccccc2)N2[C@H]1[C@@H](C(=O)N1CCN(c3ncccn3)CC1)[C@]1(C(=O)Nc3ccc(C#CC4(O)CCCCCC4)cc31)[C@H]2c1ccc(OCCO)cc1 ?
ROS inducer: inactive

How did COc1cccc(NCc2cn(-c3ccccc3)nc2-c2cccs2)c1 do in these assays?
ROS inducer: inactive

What do the screens show for `CCOc1cccc2c1Oc1nc(-c3ccccc3)nc(SCC(=O)N(CC)CC)c1C2`?
ROS inducer: inactive

Results for Cn1c2ccccc2c2cnn(CC(=O)NCc3ccc4c(c3)OCO4)c(=O)c21 ?
ROS inducer: inactive

Results for O=C(C[n+]1ccccc1)Nc1c2c(nc3c1CCC3)CCCC2 ?
ROS inducer: inactive

What do the screens show for `CS(=O)(=O)/C(C#N)=C/Nc1cnccn1`?
ROS inducer: inactive

How did C[C@H](CO)N1C[C@H](C)[C@H](CN(C)S(=O)(=O)c2cccs2)Oc2ncc(C#Cc3ccc(F)cc3)cc2C1=O do in these assays?
ROS inducer: inactive

What do the screens show for `COC(=O)C1=CN(c2ccc(F)cc2)C=C(C(=O)OC)C1c1cccc(O)c1`?
ROS inducer: inactive

What do the screens show for `FC(F)(F)c1[nH]nc(-c2ccccc2)c1C12CC3CC(CC(C3)C1)C2`?
ROS inducer: inactive

What do the screens show for `CC1=Nc2ccccc2NC(=O)C1Sc1nc2ccccc2s1` (stereo unspecified)?
ROS inducer: inactive

Results for O=C1O[C@H](c2ccccc2)[C@H](c2ccccc2)N2[C@H]1[C@@H](C(=O)N1CCN(c3ncccn3)CC1)[C@]1(C(=O)Nc3ccc(C#CC4=CCCCC4)cc31)[C@H]2c1ccccc1OCCO ?
ROS inducer: inactive

Results for COc1ccc([Si](C)(C)[C@@H]2[C@@H](CCO)O[C@]3(C(=O)N(Cc4ccc(N5CCC5=O)cc4)c4ccccc43)[C@H]2C)cc1 ?
ROS inducer: 128

How did Cc1ccc(S(=O)(=O)N(C)C[C@H]2Oc3ccc(NC(=O)Nc4ccc(C(F)(F)F)cc4)cc3CC(=O)N([C@@H](C)CO)C[C@H]2C)cc1 do in these assays?
ROS inducer: inactive

Results for O=C(Cn1c(SCc2cccc(Cl)c2)nc2ccncc21)NCC1CCCO1 (stereo unspecified) ?
ROS inducer: inactive

What do the screens show for `Cc1ccc(S(=O)(=O)N(C)C[C@@H]2Oc3ccc(NC(=O)Nc4ccccc4)cc3CC(=O)N([C@H](C)CO)C[C@H]2C)cc1`?
ROS inducer: inactive

What do the screens show for `COC(=O)c1nn(-c2ccccc2)c2oc(=O)cc(C)c12`?
ROS inducer: inactive

How did CC(N=C1CC(C)(C)CC(=O)/C1=C(O)/C=C/c1ccccc1)C(=O)O (stereo unspecified) do in these assays?
ROS inducer: inactive

Results for COc1cc(O)c2c(=O)cc(-c3ccc(O)cc3)oc2c1 ?
ROS inducer: inactive

How did COC(=O)C(CC#Cc1ccc2c(c1)[C@]1(C(=O)N2)[C@H](c2ccc(OCCO)cc2)N2[C@H](c3ccccc3)[C@H](c3ccccc3)OC(=O)[C@H]2[C@@H]1C(=O)N1CCc2cc(OC)c(OC)cc2C1)C(=O)OC do in these assays?
ROS inducer: 132

Results for COc1cc2c(cc1OC)CN(C(=O)[C@@H]1[C@H]3C(=O)O[C@H](c4ccccc4)[C@H](c4ccccc4)N3[C@H](c3ccccc3OCCO)[C@@]13C(=O)Nc1ccc(C#CC4(O)CCCCCC4)cc13)CC2 ?
ROS inducer: 88

Results for C[C@H]1CN([C@@H](C)CO)C(=O)Cc2cc(NS(=O)(=O)c3ccccc3)ccc2O[C@H]1CN(C)Cc1ccc(Oc2ccccc2)cc1 ?
ROS inducer: inactive

Results for COc1ccccc1N1CCN(S(=O)(=O)c2ccc3[nH]cc(C(=O)O)c(=O)c3c2)CC1 ?
ROS inducer: inactive

What do the screens show for `C[C@@H]1CN([C@@H](C)CO)C(=O)c2cccc(NC(=O)Nc3ccccc3)c2O[C@@H]1CN(C)S(C)(=O)=O`?
ROS inducer: inactive

Results for O=C(CSc1ncnc2sc3c(c12)CCCC3)Nc1cccc(F)c1 ?
ROS inducer: inactive

How did Cc1ccccc1NC(=O)N(Cc1cccs1)C(=O)CC#N do in these assays?
ROS inducer: inactive

Results for C=C1C(=O)O[C@H]2C1[C@H](OC(=O)/C(=C/CO)COC(=O)/C(C)=C/CO)CC(=C)[C@@H]1CC(=O)[C@@H](C)[C@@H]12 (stereo partly specified) ?
ROS inducer: 87.2

How did Cc1nc(-c2ccccc2)sc1C(=O)C1C(=O)C(=O)N(CCCN2CCOCC2)C1c1cccs1 (stereo unspecified) do in these assays?
ROS inducer: 115.1

What do the screens show for `C[C@H](CO)N1C[C@H](C)[C@@H](CN(C)Cc2ccc(-c3ccccc3)cc2)Oc2ccc(N(C)C)cc2C1=O`?
ROS inducer: 93.5

Results for COc1ccc([Si](C)(C)[C@H]2[C@H](CCn3cc(CCO)nn3)O[C@@]3(C(=O)N(Cc4cccc(N5CCC5=O)c4)c4ccccc43)[C@@H]2C)cc1 ?
ROS inducer: 109

How did COc1cccc(NC(=O)Cn2c3ccccc3c3nc(=O)cc(C)n32)c1 do in these assays?
ROS inducer: inactive

How did COc1ccccc1C(=O)Nc1ccc(C)cc1C do in these assays?
ROS inducer: inactive

Results for CC1=NN(C(=O)c2ccccc2)C(O)(C(F)(F)F)C1 (stereo unspecified) ?
ROS inducer: inactive

What do the screens show for `Cc1cccc(-c2nc3ccccc3n2CCC(C)C)c1`?
ROS inducer: inactive
